Values joined by “and” are separate entries in the source; they are usually repeats but may differ in a detail not shown here. Identical values can stand only once. Screen size: about 290,000 compounds; about 11,000 (3.8%) were called active. The sample as a whole holds a higher share of actives than the screen did. Unmarked numbers belong to inactive results.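 Rule for the calls: active = mean replicate inhibition above about 79%, with every replicate also reaching it (limit read from the data); inconclusive = only one of the two criteria met; inactive = mean below limit and not every replicate reaching it.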
These molecules were tested against FAD-linked sulfhydryl oxidase ALR (Homo sapiens) (UniProt P55789) (assay: inhibitors of human ALR sulfhydryl oxidase, primary screen, biochemical, H2O2 detection, HRP-luminol luminescence, single point (AID 485317)). Settings: purified ALR, DTT oxidation, hits give high values, concentration not given here.
Chain of FAD-linked sulfhydryl oxidase ALR (Homo sapiens) (P55789 whole entry, looked up): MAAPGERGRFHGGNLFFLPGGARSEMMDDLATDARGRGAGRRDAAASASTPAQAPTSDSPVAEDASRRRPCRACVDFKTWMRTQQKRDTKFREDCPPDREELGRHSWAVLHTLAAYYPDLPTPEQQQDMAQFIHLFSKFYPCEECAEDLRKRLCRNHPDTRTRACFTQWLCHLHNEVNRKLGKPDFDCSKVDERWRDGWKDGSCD

In order of rising inhibition:
1. O=C(NCc1ccccn1)Nc1ccc(Cl)cc1  -24.3%
2. CCCCN1C(=O)/C(=C2/Sc3ccc(Cl)cc3N2CC)SC1=S  -23.2%
3. COc1ccc(CCC(=O)c2ccc(OC)cc2)cc1  -20.1%
4. CCC1=Nc2cc(C(=O)NCCN3CCCC3)ccc2Sc2ccc(C)cc21  -17.3%
5. CCOc1ccc(C(C)NC(=O)CN2C(=O)NC3(CCCCC3)C2=O)cc1OCC (stereo unspecified)  -15.6%
6. O=C(COC(=O)/C=C/c1cccc(Cl)c1)NCc1cccs1  -15.2%
7. COc1ccc(-c2nnc(SCc3cccnc3)o2)cc1  -15%
8. COc1cccc(NC(=O)CN(C)C(=O)CSC(=S)N2CCCC2)c1  -14.6%
9. CC(C)n1ncc2c(C(=O)Nc3ccc(CC#N)cc3)cc(C3CC3)nc21  -14.1%
10. Cc1ccc(C)c(S(=O)(=O)N2CCN(c3ncnc4sccc34)CC2)c1  -13.7%
11. Cc1ccc(NC(=O)c2cnc(SCC(=O)NCC3CCCO3)n(C)c2=O)cc1 (stereo unspecified)  -10.7%
12. Cc1nc(-c2ccc(F)cc2)c(CC(=O)Nc2cc(S(=O)(=O)N3CCCCC3)ccc2C)s1  -9.47%
13. Cc1ccc(S(=O)(=O)c2ccc(Oc3ccccc3)cc2)cc1  -8.5%
14. Cc1nc2cc(NC(=O)Nc3cccc(F)c3)ccc2n1C  -7.89%
15. CC1CCC(NC(=O)CNC(=O)c2ccc3ccccc3c2)CC1 (stereo unspecified)  -7.47%
16. Cc1ccccc1SCC(=O)OCC(=O)N1CC(=O)Nc2ccccc21  -7.18%
17. COc1cccc(OC)c1C(=O)Nc1sc2c(c1C(N)=O)CCCC2  -6.93%
18. Cc1ccc(-n2ncc3c(=O)[nH]cnc32)c(C)c1  -6.83%
19. Cc1ccc(SCC(=O)Nc2nncs2)cc1  -6.08%
20. CCN1C(=O)[C@H]2[C@@H](c3ccc(SC4CCCCC4)c(OC)c3)N[C@@](Cc3ccccc3)(C(=O)OC)[C@H]2C1=O  -5.65%
21. CC(Sc1ncnc2c1cnn2-c1ccccc1)C(=O)Nc1ccc(N2CCOCC2)cc1 (stereo unspecified)  -5.27%
22. O=C(NCc1ccccc1)c1onc(CSc2ccncc2)c1C(=O)NCc1ccccc1  -5.05%
23. CCOc1ccc(NC(=O)CSc2nc3ccccc3c(=O)n2Cc2cccs2)cc1  -4.39%
24. COc1cc(N=Cc2c(O)c3ccccc3oc2=O)c(OC)cc1Cl  -4.24%
25. O=C(NCCC1CCCCN1S(=O)(=O)c1ccccc1)C(=O)NCC1CCCO1 (stereo unspecified)  -4.14%
26. Cc1ccc(Nc2ccc(C(N)=O)cc2[N+](=O)[O-])cc1  -3.97%
27. CS(=O)(=O)N(CC(=O)N1CCc2ccccc2C1)c1ccc(Br)cc1  -3.9%
28. CN(CC(=O)Nc1ccc(Cl)c(C(F)(F)F)c1)C(=O)CCC(=O)c1ccccc1  -3.88%
29. COc1ccc(NC(=O)CN(C)C(=O)c2cc(-c3ccc(C)o3)nc3ccccc23)cc1  -3.77%
30. Cc1cc(C(C)(C)C)cc(C)c1N  -3.27%
31. O=C1C=C(c2cc(C(F)(F)F)cc(C(F)(F)F)c2)C[C@@H](c2ccc3c(c2)OCO3)C1  -3.13%
32. Cc1cc(=O)oc2c(C)c(OCC(=O)NCCN3CCOCC3)ccc12  -3.13%
33. CCc1ccc(NC(=O)CN2C(=O)COc3ccc(S(=O)(=O)N4CCCC4)cc32)cc1  -3.09%
34. COCC(=O)N=Nc1c(O)[nH]c2ccccc12  -3.07%
35. O=C(CSc1nc2ccccc2c(=O)n1-c1ccccc1F)N1CCOCC1  -2.73%
36. CC(C)(C)N1CC(c2nc3ccccc3n2Cc2ccc(F)cc2)CC1=O (stereo unspecified)  -2.5%
37. Nc1ccc(Nc2ccccc2)cc1  -2.25%
38. CCCCn1c(N)c(N(CC(C)C)C(=O)c2cccc(S(=O)(=O)N3CC(C)OC(C)C3)c2)c(=O)[nH]c1=O (stereo unspecified)  -2.1%
39. OCCCNc1nc(-c2ccccc2)c2cc(Cl)ccc2n1  -2.06%
40. CCN(CC(=O)Nc1c(F)cccc1F)C(=O)C1CCC1  -1.96%
41. COc1ccc(CCNC(=O)CN2C(=O)COc3ccc(S(=O)(=O)N4CCCC4)cc32)cc1OC  -1.92%
42. COc1ccc(Cl)cc1C(=O)Nc1ccc(N(C)C(C)=O)cc1  -1.72%
43. COc1cc(OC)c(C(=O)Nc2ccccc2-c2ccccc2)cc1OC  -1.64%
44. COc1cc(C(=O)NC2CCN(C)CC2)ccc1Nc1ncc2c(n1)N(C1CCC(O)CC1)CCC(=O)N2C (stereo unspecified)  -1.63%
45. CN1C=CC=C/C1=C1\SC(=S)N(Cc2ccccc2)C1=O  -1.3%
46. COc1ccc(-n2ncc3c(SCC(=O)NNC(C)=O)ncnc32)cc1  -1.15%
47. COc1ccc(OC)c(NC(=O)COC(=O)Cc2ccsc2)c1  -0.814%
48. O=C(NCc1ccc(Cl)cc1)C(=O)NCC1CCCN1S(=O)(=O)c1cccs1 (stereo unspecified)  -0.71%
49. COc1ccc(C2(c3ccc(OC)cc3)NC(=O)N(CC(=O)Nc3cc(C)on3)C2=O)cc1  -0.145%
50. CCOC(=O)C1CCCN(C(=O)c2ccc(C)c(S(=O)(=O)N3CCCCC3)c2)C1 (stereo unspecified)  -0.131%
51. COc1ccccc1N=Cc1c(O)c2ccccc2oc1=O  0.366%
52. S=C(NCC1CCCO1)N1CCN(c2ccc(Cl)c(Cl)c2)CC1 (stereo unspecified)  0.527%
53. O=C(c1ccc(N2CCOCC2)c([N+](=O)[O-])c1)N1CCN(c2ccccc2F)CC1  0.595%
54. CCOC(=O)N1CCN(C(=O)CSc2nc(=O)n3cccc(C)c3n2)CC1  1.32%
55. CCCN(C(=O)c1nc2nccc(C)n2n1)c1c(N)n(Cc2ccccc2)c(=O)[nH]c1=O  1.52%
56. C[C@@H]1CN([C@@H](C)CO)C(=O)c2cc(NC(=O)C3CC3)ccc2O[C@H]1CN(C)C  1.71%
57. CCOC(=O)c1c(-c2ccc(C)cc2)csc1/N=C(\C)C1=C(O)c2ccccc2C1=O  1.75%
58. COc1ccc(C(=O)N2CCN(c3ccc(C(C)=O)cc3F)CC2)cc1S(=O)(=O)NC1CC1  2.33%
59. O=C(O)c1ccc(/C=N/Nc2nc(N3CCCCC3)nc(N3CCCCC3)n2)cc1  3.03%
60. COc1cc(N2C(=O)CSC2=S)cc(OC)c1OC  3.65%
61. COc1ccc(-c2nnc(SCC(=O)c3ccc4c(c3)OCCO4)o2)cc1  4.53%
62. CC(C)(C)c1ccc(OC2=CS(=O)(=O)c3ccccc32)cc1  4.58%
63. Cc1cc(C)cc(N)c1  8.46%
64. NC(=O)c1c(NC(=O)CSc2nnc(-c3ccco3)n2N)sc2c1CCCC2  9.78%
65. O=C(NNC1CC(=O)N(c2cccc(Cl)c2)C1=O)c1cccnc1 (stereo unspecified)  11.7%
66. O=C(COc1ccccc1Cl)N1N=C(c2cccs2)CC1c1ccco1 (stereo unspecified)  12.6%
67. O=C1CC(c2ccccc2)C(=O)N1c1cccc(O)c1 (stereo unspecified)  14.5%
68. CN=c1scc(-c2cc(OC)ccc2OC)n1/N=C/c1c(C)[nH]c2ccccc12  15.7%
69. CCOc1ccccc1OCC(=O)Nc1ccccc1C(=O)NC1CC1  20.6%
70. COCCn1c(SCC(=O)Nc2ccccc2F)nc2c(c1=O)SCC2  23.5%
71. O=C1CSC(=S)N1c1ccc(Cl)c(Cl)c1  38.1%
72. COCCCN(C(=O)CSCc1ccc(C)cc1)c1c(N)n(Cc2ccccc2)c(=O)[nH]c1=O  46.2%
73. Cc1nc2cc(NC(=O)NC3CC3)ccc2n1C  50.8%
74. CCOC(=O)c1c(-c2ccc(-c3ccccc3)cc2)csc1NC(=O)CCC(=O)O  60.9%
75. O=C(CNC(=O)C1COc2ccccc2O1)N/N=C/c1cc(Br)c(O)c(Br)c1 (stereo unspecified)  66.1%

`O=C(CSc1nc2nccnc2c(=O)n1Cc1cccs1)Nc1ccccc1F` was tested, and the inhibition was 98.7% (active).
With `CCCCN1C(=O)/C(=C2/C=CC=CN2C)SC1=S` the inhibition was 99% (active).
In the case of `COc1cc(N=Cc2c(O)[nH]c3ccccc23)cc(OC)c1OC`, the inhibition is reported as 96.6% (active).
For `COc1ccc(N=Cc2c(O)[nH]c3ccccc23)cc1OC`, the inhibition was 99.3% (active).
With `Cc1ccc(Nc2ccccc2N)cc1` the inhibition was 85.9% (active).
For `C=CCn1c(P(C)(=O)O)nc2ccccc21`, the inhibition was -17.7% and -5.83%.
For `C=CCn1c(C2CC(=O)N(c3ccc(C)cc3)C2)nc2ccccc21` (stereo unspecified), the inhibition was 87.3% (active).
With `CC(C)(C)c1ccc(Oc2ccc(N)cc2)cc1` the inhibition was 98.6% (active).
In the case of `Cc1ccc(Oc2ccc(N)cc2)cc1`, the inhibition is reported as 98.9% (active).
In the case of `COc1ccc(-c2nnc(SC(=O)N3c4ccccc4Sc4ccccc43)o2)cc1`, the inhibition is reported as 94.9% (active).
With `Oc1c(Br)cc(/C=N/NC(=S)NCC2CCCO2)cc1Br` (stereo unspecified) the inhibition was 96.2% (active).
`CN(C)c1ccc(CNC(=O)CN2C(=O)COc3ccc(S(=O)(=O)N4CCCC4)cc32)cc1` was tested, and the inhibition was 98.6% (active).
With `Cc1ccsc1-c1nc(CSCC(=O)NCCN2CCCC2)c(C)o1` the inhibition was 97.8% (active).
In the case of `CC(C)(C)c1nnc(N/N=C/c2ccc(O)cc2)n(N)c1=O`, the inhibition is reported as 98.8% (active).
`COC(=O)c1c(-c2ccc(C)cc2)csc1N` was tested, and the inhibition was 97.8% (active).
With `COc1cc(OC)c(C(=O)Nc2ccc(N(C)C)cc2)cc1OC` the inhibition was 99.6% (active).
`COC(=O)CSc1ncnc2c1cnn2-c1ccc(C)cc1C` was tested, and the inhibition was 96.9% (active).
In the case of `O=C1CSC(=S)N1c1ccc(O)cc1`, the inhibition is reported as 91.3% (active).
With `NC(=O)c1c(Nc2nc3c(F)cccc3s2)sc2c1CCCC2` the inhibition was 87.1% (active).
In the case of `O=C1CC(NNc2ccccc2)C(=O)N1c1cccc(Cl)c1` (stereo unspecified), the inhibition is reported as 98% (active).
With `Cc1nc2cc(NCc3cccs3)ccc2n1C` the inhibition was 84% (active).

Reference: PubChem BioAssay AID485317 (Broad Institute, 2010)
